We go through 63 molecules from PubChem BioAssay AID1578 (Sanford-Burnham Center for Chemical Genomics, 2009).

Among all 290,000 compounds or so, about 3,000 (1%) were called active. What follows is part of a selection rich in actives, with near analogues and random picks from the rest. A number with no mark means an inactive call. Rule as the data show it: active = inhibition mostly above about 36% (no sharp cut-off); inactive = mostly below about 34%.

The assay in a line: inhibition of NOD1-driven NF-kB reporter – cell-based, luminescence, uHTS, primary screen (AID 1578).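 Also: HEK-293T reporter cells stimulated with the NOD1 agonist gamma-tri-DAP.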 The note with it: NOD1-driven NF-kB luciferase reporter cells, at 4 µM, hits give high values. In general terms: A reporter such as luciferase makes a cellular process visible.
A word on the inhibition: it is the drop in the measured response relative to a control, in per cent. In the case of `O=C(Nc1ccc(N2CCCCC2)cc1)c1ccccn1`, the inhibition is 89.3% (active).
To `Cc1cc(=O)oc2cc(NC(=O)c3ccccc3OC(F)F)ccc12` belongs -62.7%; to `CCOc1cc(CNc2ccccc2)cc(Br)c1OCC(=O)NC(C)(C)C`, 4.8%; to `CC(=O)N/C(N)=N/c1nc2cc(C)ccc2o1`, -10.1%.
To `CNC(=S)Nc1cccc(S(=O)(=O)NC2=NCCC2)c1` belongs -13.1%; to `CN(C[C@H](CC1CCCCC1)N(C[C@H](Cc1ccccc1)N(CCc1ccccc1)N=O)N=O)N=O`, -18.5%.
For `Cc1ccc2cc3cc(C(=O)NC4CCCCC4)oc3nc2c1`, the inhibition is -36.4%.
Consider `COCCNC(=S)N/N=C/c1ccccc1C(=O)O`, for which the inhibition is -17.1%.
For `CN(C)/C(=N\S(=O)(=O)c1ccccc1)c1ccccc1`, the inhibition was -32.6%.
`Cc1c(C)c2c(OCC(=O)N3CCC(C(=O)O)CC3)cc3c(c2oc1=O)CCC(C)(C)O3`: the inhibition is -8.2%.
As to `COc1ccc(CNCc2cc(OC)ccc2OC)cc1`, the inhibition is -19.6%.
Under `c1coc(C2=NCCc3ccccc32)c1` stands -18%.
In the case of `Cc1ccc(-n2c(SCc3ccc(C#N)cc3)nnc2-c2ccccn2)cc1`, the inhibition is 2.2%.
Turning to `Cc1cc(=O)oc2c(C)c(OCC(=O)N3CCC(C(=O)O)CC3)ccc12`, the inhibition was -25.2%.
With `O=[N+]([O-])c1ccc(Sc2cccc[n+]2[O-])c2nonc12`, the inhibition was 106% (active).
Turning to `Cc1nnc2sc(SCC(=O)Nc3nccs3)nn2c1=O`, the inhibition was -2.3%.
Take `Fc1cccc(CNc2ncnc3cc(Cl)ccc23)c1F`: the inhibition was 0.2%.
On to `CS(=O)(=O)N1CCN(c2ccccc2NC(=S)NC(=O)c2ccccc2[N+](=O)[O-])CC1`, for which the inhibition was -7.4%.
As for `CCCCn1c(NC(C)=O)c(C#N)c2nc3ccccc3nc21`, the inhibition was 22.5%.
To `COc1ccc(CNC(=O)/C=C/c2ccc(OCCCF)cc2)cc1` belongs -6.2%.
With `O=C(CSc1nc2ccccc2s1)c1ccc(O)cc1O`, the inhibition was 0.6%.
Consider `COc1ccc(OCCC(=O)OCC(=O)NC(=O)NC(C)C)cc1`, for which the inhibition was -3.2%.
Take `Nc1ccccc1C#Cc1ccccc1`: the inhibition is -30.1%.
Under `C/C(=N\Nc1nc2ccccc2[nH]1)c1cc2ccccc2o1` stands -21.6%; under `Oc1[nH]c2ccccc2c1N=NC(=S)NCC1CCCO1` (stereo not drawn), -1%; under `CCN1C=C(Cc2ccccc2C)C2=C(C1)C(c1ccccc1C)C(C#N)=C(N)O2` (stereo not drawn), 71.8% (active).
As for `CCCC1S/C(=N/N=C/c2ccc(OC)cc2)N(Cc2ccc(OC)cc2)C1=O` (stereo not drawn), the inhibition was 12.9%.
With `Cc1ccc2nc(Cl)c(/C=C/C(=O)c3ccco3)cc2c1`, the inhibition is -0.1%.
As to `Cc1nc(-c2ccc(NC(=O)c3ccco3)cc2)cs1`, the inhibition was 54.6% (active).
For the molecule `COc1ccc(N=C2NN=C(c3ccc4c(c3)OCCO4)CS2)cc1`, the inhibition is -44.7%.
Under `COc1ccc(NCCC(O)c2ccc(Cl)cc2)cc1` (stereo not drawn) stands -11.5%; under `CC(C)Cc1ccc(CN2CCC(n3nccc3NC(=O)C3CCCC3)CC2)cc1`, -7.7%.
As for `Cc1ccc(S(=O)(=O)/N=C(/c2ccccc2)N2CCOCC2)cc1`, the inhibition is 7.1%.
In the case of `Cc1c(Cl)c([N+](=O)[O-])nn1CCCC(=O)Nc1cccc(O)c1`, the inhibition was -0.3%.
For the molecule `Cc1ccc(N=Nc2ccc3ccccc3c2O)cc1`, the inhibition is 19%.
Take `Cc1cc(-n2c(C)cc(C(=O)CSc3nc(N)cc(=O)[nH]3)c2C)no1`: the inhibition was 9.7%.
In the case of `CC(Oc1ccc([N+](=O)[O-])cc1)C(=O)NCCCN1CCOCC1` (stereo not drawn), the inhibition is -6.2%.
As for `CCn1c(Cc2ccc(OC)cc2)nnc1SCc1nc2ccccc2c(=O)[nH]1`, the inhibition is -38.1%.
`O=[N+]([O-])c1ccc(NCc2ccc3c(c2)OCO3)cc1`: the inhibition was 88.5% (active).
In the case of `Cn1ncc(Br)c1C(=O)N/N=C/c1cccc(OC2CSC2)c1`, the inhibition is 60.4% (active).
As to `O=C(C1=C[C@@H](c2csc3ccccc23)C[C@@H](OCCCCO)O1)N1CCN(Cc2ccc3c(c2)OCO3)CC1`, the inhibition is -7.2%.
Regarding `COCCn1c(C)cc(C(=O)CSc2nnc(C)s2)c1C`, the inhibition is 77.8% (active).
Turning to `Cc1cc(C)c2nc3nc(C)c(C)cc3c(N)c2c1`, the inhibition was -27.3%.
`COc1ccccc1N(C(=O)c1snc(C(N)=O)c1N)C(C(=O)NC1CCCC1)c1ccc(N(C)C)cc1` (stereo not drawn): the inhibition was -3%.
For the molecule `CCOC(=O)C1=C(COC(=O)/C=C/c2ccccc2Cl)NC(=O)NC1C` (stereo not drawn), the inhibition is -17.4%.
To `CO/N=C/c1ccc(N2CCCC2)c([N+](=O)[O-])c1` belongs -21.4%; to `Cc1ccc(-c2cn(-c3ccccc3)c(=S)[nH]2)cc1C`, 23.4% (active); to `Cc1csc(NC(=O)c2ccc(C(=O)Nc3nc(C)cs3)cc2)n1`, 2.7%.
In the case of `NC1=NC(=O)/C(=C/c2ccc(Br)cc2)S1`, the inhibition was 25%.
With `CCOC(=O)N1CCN(C(=O)c2ccc(CSc3ccc(Cl)cc3)cc2)CC1`, the inhibition was 62.9% (active).
As for `Brc1cc(Br)c2nc3c(cc2c1)CCC3`, the inhibition was -13.3%.
Turning to `Cc1cc(C)c(S(=O)(=O)NCc2cccnc2)cc1C`, the inhibition was 9.3%.
Take `Cc1ccc(C(=O)N/N=C(/CC(=O)c2cccs2)C(F)(F)F)cc1`: the inhibition is 70% (active).
As for `Oc1c(Br)cc(C=Nc2ccc3nc(-c4ccccc4)[nH]c3c2)c(O)c1Br`, the inhibition is 33.9%.
As to `Cc1cnc(NC(=O)c2c(-c3ccccc3)noc2C)s1`, the inhibition is 2.4%.
For the molecule `O=C(OCC(=O)C12CC3CC(CC(C3)C1)C2)c1cnccn1`, the inhibition was -23.7%.
As for `Cc1cc(/C=C2\SC(=O)N(C)C2=O)c(C)n1-c1ccc(O)cc1`, the inhibition was 0.7%.
Under `COC(=O)c1cn(NC(=O)c2cc([N+](=O)[O-])ccc2F)c(=O)c2ccccc12` stands 78% (active); under `CN(C)c1ccc(-n2cccc2/C=C/[N+](=O)[O-])cc1`, -0.1%; under `Clc1ccc(-c2nc(-c3ccccn3)no2)cc1Cl`, -69.5%.
On to `COc1ccc(Cl)cc1N/C(N)=N/c1nc(CSc2ccc(C)cc2)cc(=O)[nH]1`, for which the inhibition was -6%.
As for `CCOc1ccc(NC(=O)c2cccnc2Cl)c([N+](=O)[O-])c1`, the inhibition is -27.8%.
For `COc1ccc2cc(S(=O)(=O)N3CCOCC3)ccc2c1`, the inhibition was -5.6%.
